In the library only some 1.7% were active in any assay of this set; here they are far more common.
GLP1R ag: activates the human GLP-1 receptor; AID 624172; Potency, µM (highest dose often 45.6 µM), without a hit: at the top dose activation, most hits filed as activators; P43220; 380,000 compounds, 0.007% hits; HEK293 GLP-1R CRE-luciferase, luminescence, 4-6 h; cells express a hypersensitive GLP-1R form; further: % of control where 0% means no effect
Target sequence (P43220 whole entry, looked up): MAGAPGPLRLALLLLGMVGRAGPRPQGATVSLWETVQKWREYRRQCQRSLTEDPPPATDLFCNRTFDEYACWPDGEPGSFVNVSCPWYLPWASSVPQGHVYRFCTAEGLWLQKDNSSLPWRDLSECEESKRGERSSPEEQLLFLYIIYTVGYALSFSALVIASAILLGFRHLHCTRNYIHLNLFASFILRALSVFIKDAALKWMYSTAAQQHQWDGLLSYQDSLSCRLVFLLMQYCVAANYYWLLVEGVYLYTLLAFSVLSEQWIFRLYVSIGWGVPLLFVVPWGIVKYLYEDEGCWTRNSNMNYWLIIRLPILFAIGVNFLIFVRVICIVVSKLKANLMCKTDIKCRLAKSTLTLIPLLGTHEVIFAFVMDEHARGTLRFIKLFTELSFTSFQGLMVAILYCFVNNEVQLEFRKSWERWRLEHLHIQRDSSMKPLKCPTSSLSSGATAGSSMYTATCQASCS
GLP-1R inv ag: inverse agonists of human GLP-1 receptor. P43220. HEK293 GLP-1R CRE-luciferase, luminescence, 24 h; GLP-1R form is constitutively active. Potency, µM (doses to about 38.3 µM), inactives show top-dose activity change, negative = inhibition, most hits filed as inhibitors. 410,000 compounds, 1.6% hits; further: on the % scale 0 is the no-effect control and ±100 the full control effect; nearly all actives have a fitted effect of over 55% in size
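Cells are plated, allowed 12 hours at 37 deg C, then treated with compounds for 24 hr before luciferase detection reagent is added and luminescence is read after 12 min at room temperature. The HEK293 line carries constitutively active GLP-1R with a cAMP-responsive reporter.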
GLP1R cytotox: cytotoxic in the GLP-1 receptor inverse agonist counter-screen; 410,000 compounds, 0.13% hits; HEK293 cAMP-luciferase reporter cells, luminescence, 24 h; Potency, µM (doses to about 38.3 µM), inactives show at the top dose activity change, negative = inhibition, usual class: inhibitors;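 further: loss of luciferase light is scored as toxicity; on the % scale 0 is the no-effect control and ±100 the full control effect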
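1536-well qHTS counterscreen of the MLSMR; 200 cells/uL, 12 h pre-incubation, 23 nL cpd, 24 h at 37 deg C 5% CO2, luciferase detection reagent, 12 min RT, luminescence. Inhibition = undesired.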
* hit, by the source's call. The call rests on the fitted dose curve; in most records, active means well fitted curve in the direction sought with a large enough effect; inconclusive means small, poorly fitted or top-dose-only effect, or another doubt; inactive means no such curve, though single readings can be large; an effect the other way counts as inactive or inconclusive. Potency means the concentration at half of the fitted maximal effect.

`COc1ccc(/C=N/NC(=O)c2cc(C(C)(C)C)[nH]n2)cc1COc1ccc(F)cc1F` gave GLP1R ag -6%, GLP-1R inv ag 6.3µM* and GLP1R cytotox inconclusive.
c1cc2cc(-c3c(-c4ccc5c(c4)OCO5)noc3-c3ccsc3)ccc2[nH]1 was read as GLP1R ag -1%, GLP-1R inv ag inconclusive and GLP1R cytotox -3%.
`COc1ccc(OC)c(NC(=S)NCc2ccccc2OC)c1` gave GLP1R ag 18%, GLP-1R inv ag inconclusive and GLP1R cytotox inconclusive.
Screening O=C(Oc1ccccc1)c1cccc2cccc(C(=O)Oc3ccccc3)c12 returned GLP1R ag 11%, GLP-1R inv ag 10µM* and GLP1R cytotox 25%.
Screening COc1cc(-c2nc3ccc(C)cn3c2Nc2ccc(Cl)cc2)ccc1O returned GLP-1R inv ag 3.5µM* and GLP1R cytotox inconclusive.
O=C(CCC(=O)c1ccc(F)cc1)Nc1cccc(S(=O)(=O)Nc2cccc(Cl)c2)c1 was read as GLP1R ag -4%, GLP-1R inv ag 10µM* and GLP1R cytotox -11%.
Screening Cc1ccc(C(=O)Nc2c(-c3ccccc3)nc3ccccn23)cc1C returned GLP1R ag 1%, GLP-1R inv ag inconclusive and GLP1R cytotox -15%.
CN1C(=S)N2CCCN2C1c1ccccc1 (stereo not given) was read as GLP1R ag 14%, GLP-1R inv ag -3% and GLP1R cytotox -8%.
O=C(COc1ccc2c3c(c(=O)oc2c1)CCC3)NCC(O)c1ccccc1 (stereo not given) was read as GLP1R ag -3%, GLP-1R inv ag 1% and GLP1R cytotox 11%.
For CCCc1ccc2oc(C(=O)NCCN3CCCC(C(N)=O)C3)c(C)c2c1 (stereo not given) the results were GLP1R ag -6%, GLP-1R inv ag inconclusive and GLP1R cytotox 32%.
For CCOc1ncccc1C(=O)OCC(=O)NC1CCCCCC1 the results were GLP1R ag 26%, GLP-1R inv ag 1% and GLP1R cytotox -8%.
Screening Oc1ccc2ccccc2c1N=Nc1ccccc1F returned GLP1R ag 1%, GLP-1R inv ag 16% and GLP1R cytotox -12%.
`CCCCNc1c2c3c(cccc3n(C)c1=O)C(=O)c1ccccc1-2` gave GLP1R ag 9%, GLP-1R inv ag -10% and GLP1R cytotox 243%.
Screening CCOC(=O)c1cc(-c2cccs2)nc2c1c(C)nn2-c1ccccn1 returned GLP1R ag 16%, GLP-1R inv ag inconclusive and GLP1R cytotox 3.5µM*.
O=C(Nc1ccncc1)c1cc(C2CCCCN2C(=O)CCc2ccccc2)on1 (stereo not given) was read as GLP1R ag 5%, GLP-1R inv ag 17% and GLP1R cytotox 3%.
COc1ccc(OC)c(NC(=O)Cc2c(C)n(C(=O)c3ccc(Cl)cc3)c3ccc(OC)cc23)c1 was read as GLP-1R inv ag 12% and GLP1R cytotox 25%.
`COc1ccc(CCn2c(C3CCCCC3)nc3c(c(=O)c4ccccc4n3C)c2=O)cc1` gave GLP1R ag 8%, GLP-1R inv ag inconclusive and GLP1R cytotox 5µM*.
`O=C(Nc1cccc(C(F)(F)F)c1)c1cccnc1N1CCOCC1` gave GLP1R ag -3%, GLP-1R inv ag -28% and GLP1R cytotox -7%.
`COc1ccc(-n2c(C)cc(C(=O)CN3C(=O)NC4(CCCc5sccc54)C3=O)c2C)cc1` (stereo not given) gave GLP1R ag 4%, GLP-1R inv ag 13µM* and GLP1R cytotox -8%.
Screening CCNC1CCC(Nc2ccnc3cc(Cl)ccc23)CC1 (stereo not given) returned GLP1R ag -7%, GLP-1R inv ag inconclusive and GLP1R cytotox inconclusive.
For O=C(NCC(c1ccco1)N1CCCC1)c1ccc(Cl)cc1 (stereo not given) the results were GLP1R ag -9%, GLP-1R inv ag inconclusive and GLP1R cytotox -11%.
Screening Cc1c(C(=O)NCc2ccc(F)cc2)oc2ccc(S(=O)(=O)N3CCOCC3)cc12 returned GLP1R ag 14%, GLP-1R inv ag inconclusive and GLP1R cytotox -15%.
Screening Cc1cccc(COC[C@H](Cc2ccccc2)N2CCN(C(=O)c3ccc(C(F)(F)F)cc3)CCC2=O)c1 returned GLP1R ag 5%, GLP-1R inv ag inconclusive and GLP1R cytotox -29%.
`Cc1cc([N+](=O)[O-])nn1CCCC(=O)Nc1c(C)n(C)n(-c2ccccc2)c1=O` gave GLP1R ag 4%, GLP-1R inv ag 16% and GLP1R cytotox 3%.
For Cc1cc(F)ccc1NC(=O)c1ccc(NS(=O)(=O)c2cc(C(C)(C)C)ccc2C)cc1 the results were GLP1R ag -4%, GLP-1R inv ag 4.5µM* and GLP1R cytotox inconclusive.
CCOC(=O)c1c(-c2ccc(C)cc2)csc1NC(=O)c1nc(SC(C)C)ncc1Cl was read as GLP-1R inv ag 9% and GLP1R cytotox 3%.
CCOc1ccccc1N=NC1C(=O)N(C(N)=S)N=C1C (stereo not given) was read as GLP1R ag -2%, GLP-1R inv ag 0.89µM* and GLP1R cytotox inconclusive.
Screening Cc1ccc2ccc(C(Nc3ccccc3)c3ccc(F)cc3)c(O)c2n1 (stereo not given) returned GLP-1R inv ag inconclusive and GLP1R cytotox -15%.
Screening C[C@]12c3[nH]c4cc(-c5ccco5)ccc4c3CCN1C(=O)[C@@H](CC(=O)NCc1cccc(C(F)(F)F)c1)C[C@@H]2C(=O)N1CCOCC1 returned GLP1R ag 0%, GLP-1R inv ag inconclusive and GLP1R cytotox -6%.
For CCCCCCN=C1CC(C)(C)CC(=O)/C1=C(/O)CCC the results were GLP1R ag 0%, GLP-1R inv ag inconclusive and GLP1R cytotox -1%.
O=C(Cn1cnc2nc3c(cc2c1=O)CCCC3)N1CCN(c2ccccc2)CC1 was read as GLP-1R inv ag -16% and GLP1R cytotox -3%.
Screening CNc1ccccc1C(=O)OCC(=O)N(CCOC)c1c(N)n(CC(C)C)c(=O)[nH]c1=O returned GLP1R ag -6%, GLP-1R inv ag 9% and GLP1R cytotox 5%.
For CC1=CC(C)(C)NC(=S)N1c1ccc(C)cc1 the results were GLP1R ag -4%, GLP-1R inv ag inconclusive and GLP1R cytotox inconclusive.
COc1ccccc1Cc1nc2ccccc2nc1SCC(=O)N1CCC(C)CC1 was read as GLP1R ag -5%, GLP-1R inv ag -10% and GLP1R cytotox -2%.
`CCN1CCN(C(=O)c2ccc(-c3nc4ccccc4s3)s2)CC1` gave GLP1R ag 20%, GLP-1R inv ag inconclusive and GLP1R cytotox 12%.
Screening CCOC(=O)c1c(C)[nH]c(C)c1C(=O)CSc1nc2ccccc2n1CC returned GLP1R ag 7%, GLP-1R inv ag -18% and GLP1R cytotox -22%.
Screening CCN1CCN(C(=O)N[C@H](C(=O)N[C@@H]2C(=O)N3[C@@H](C(=O)O)C(C)(C)S[C@@H]23)c2ccccc2)C(=O)C1=O returned GLP1R ag -5%.
`COc1ccc(-c2nc3ccccc3n2Cc2ccc(C(C)C)cc2)cc1` gave GLP1R ag 1%, GLP-1R inv ag 10µM* and GLP1R cytotox 2%.
Screening N#Cc1nc(Cc2cccc3ccccc23)oc1N1CCCCC1 returned GLP1R ag 13%, GLP-1R inv ag 10µM* and GLP1R cytotox 88%.

Assay outcomes from PubChem BioAssay.
